# Results from PubChem BioAssay (NCATS).
# Values joined by “and” are separate entries in the source; they are usually repeats but may differ in a detail not shown here. Identical values can stand only once. Inconclusive results are not listed. Active and inactive are the calls of the source. Unless noted, how the calls were made is not given here.
# What was measured:
# [1] = qHTS Assay for Identifying Gametocytocidal Compounds (AID 743244; active means well fitted curve in the direction sought with a large enough effect; further: potency means the concentration at half of the fitted maximal effect;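 on max response: on the % scale 0 is the no-effect control and ±100 the full control effect; actives lower the fluorescent signal which means gametocytes are killed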); conditions: P. falciparum 3D7 stage III-V gametocytes, alamarBlue, 72 h; max response: stronger effect = lower value
# In short: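 Fluorescence at Ex 525/Em 598 nm, recorded 24 h after alamarBlue addition, reports residual metabolic activity of 3D7 gametocytes (stages III–V) following 72 h compound exposure at 37 °C, 5% CO2.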
# [2] = qHTS profiling of the MIPE4 collection as inhibitors of Plasmodium falciparum (3D7) proliferation (AID 743344);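 further: scaled between DMSO vehicle wells and 0.29 µM artemisinin as full inhibition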; conditions: P. falciparum 3D7 in erythrocytes, SYBR Green DNA fluorescence, 72 h; at 28.5 µM (top of the series) unless noted
# In short: (§1)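 Parasite DNA was quantified by SYBR Green I fluorescence (ex 485, em 535 nm) after overnight lysis in saponin/Triton buffer at room temperature. Cultures at 0.3% parasitemia and 2.5% hematocrit were first exposed to compound for 72 h at 37 C; signals were normalised to artemisinin (0.29 uM) and vehicle wells.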
# [3] = qHTS profiling of the MIPE4 collection as inhibitors of Plasmodium falciparum (DD2) proliferation (AID 743345); conditions: P. falciparum Dd2 in erythrocytes, SYBR Green DNA, 72 h; at 28.5 µM (top of the series) unless noted
# In short: as §1
# [4] = qHTS profiling of the MIPE4 collection as inhibitors of Plasmodium falciparum (DD2) proliferation (Rep 2) (AID 743346); conditions: P. falciparum Dd2 in erythrocytes, SYBR Green DNA, 72 h; at 28.5 µM (top of the series) unless noted
# In short: as §1
# [5] = qHTS profiling of the MIPE4 collection as inhibitors of Plasmodium falciparum (HB3) proliferation (AID 743347);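 further: plate controls were DMSO vehicle wells for no effect and artemisinin wells for full effect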; conditions: P. falciparum HB3 in erythrocytes, SYBR Green DNA, 72 h; at 28.5 µM (top of the series) unless noted
# In short: as §1
# [6] = High-throughput drug toxicity screening in the BPDCN cell line Gen2.2 (AID 1224824); conditions: Gen2.2 BPDCN cells; at 45.8 µM (top of the series) unless noted;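 further: cells exposed to compounds for 48 h before reading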
# In short: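 Seed 500 exponentially growing Gen2.2 cells/well; add compounds by pin tool; incubate 48 h, 37 °C, 5% CO2; add CellTiter-Glo, 15 min RT; read luminescence. % activity vs DMSO (100%) and bortezomib (0%).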
SMILES,max response [1],"parasite growth, % of DMSO control [2]","parasite growth remaining, % of DMSO control (lower = more inhibition) [3]","parasite growth, % of control (lower = inhibition) [4]","growth, % of control [5]","cell viability, % of control (lower = more cytotoxic) [6]",Potency [1]
CN(C)CCc1c[nH]c2ccc(Cn3cncn3)cc12,-0.403% (inactive),89.2%,102%,62.6%,99.9%,102%,–
CCOC(=O)c1c(C)n(C)c2ccc(O)cc12,2.91% (inactive),93.9%,93.3%,87.1%,66.7%,232%,–
Cc1ccc(S(=O)(=O)NC(=O)NN2CC3CCCC3C2)cc1 (stereo unspecified),2.23% (inactive),14%,13.9%,16.9%,7.17%,109%,–
N=C(N)c1ccc2cc(OC(=O)c3ccc(N=C(N)N)cc3)ccc2c1,6.62% (inactive),6.93%,9.8%,14%,12.8%,175%,–
Cn1c(NCCN(CCO)CCCc2ccc([N+](=O)[O-])cc2)cc(=O)n(C)c1=O,4.58% (inactive),5.83%,76.1%,7.33%,9.64%,108%,–
CCC(C)(Oc1ccc(C2(c3ccc(OC(C)(CC)C(=O)O)cc3)CCCCC2)cc1)C(=O)O (stereo unspecified),16.5% (inactive),100%,98.3%,73.7%,107%,148%,–
CCOc1cc(CC(=O)N[C@@H](CC(C)C)c2ccccc2N2CCCCC2)ccc1C(=O)O,1.56% (inactive),83.8%,123%,91.4%,75.6%,23.9%,–
O=C(O)c1cccc(-c2noc(-c3ccccc3F)n2)c1,-7.05% (inactive),93.9%,96.1%,41.6%,99.8%,41.1%,–
O=C(NCCO[N+](=O)[O-])c1cccnc1,-6.52% (inactive),102%,87%,118%,108%,178%,–
CC(=O)NC[C@H]1CN(c2ccc(N3CCOCC3)c(F)c2)C(=O)O1,1.95% (inactive),65.6%,87.8%,51.6%,94.8%,81.5%,–
CCC[C@@H]1C[C@@H](C(=O)N[C@@H]([C@H]2O[C@H](SC)[C@H](O)[C@@H](O)[C@H]2O)[C@@H](C)O)N(C)C1,-9.02% (inactive),28.5%,50.3%,67.1%,66.3%,191%,–
CC(C)[N+]1(C)[C@@H]2CC[C@H]1CC(OC(=O)C(CO)c1ccccc1)C2 (stereo partly specified),6.21% (inactive) and -2.53% (inactive),82.2%,89.9%,77.3%,75%,31.9%,–
C=C(c1ccc(C(=O)O)cc1)c1cc2c(cc1C)C(C)(C)CCC2(C)C,3.99% (inactive),70%,81.7%,105%,76.8%,577%,–
Cc1cc(=O)c2c(O)c3c(O)cc(=O)c4c3c3c(cc(O)c1c23)C(C)(C)C=4O,-6.69% (inactive),6.69%,23.7%,13.7%,5.99%,130%,–
CC1=C(C(=O)O)N2C(=O)[C@@H](NC(=O)[C@H](N)C3=CCC=CC3)[C@H]2SC1,-5.14% (inactive),79.3%,87.3%,74.3%,51.2%,145%,–
COC(=O)C1=C(C)NC(C)=C(C(=O)OCCCN2CCC(c3ccccc3)(c3ccccc3)CC2)C1c1cccc([N+](=O)[O-])c1 (stereo unspecified),–,114%,107%,86.6%,102%,109%,10 µM (active)
CC1=C(C)C(=O)C(C(CCCCCC(=O)O)c2ccccc2)=C(C)C1=O (stereo unspecified),-7.88% (inactive),50.6%,87.9%,46%,74.4%,195%,–
C[Se]CCC(N)C(=O)O (stereo unspecified),-7.98% (inactive),99.6% [at 57.5 µM],105% [at 57.5 µM],135% [at 57.5 µM],86.5% [at 57.5 µM],170% [at 92.2 µM],–
COC1=C(OC)C(=O)C(CCCCCCCCCCO)=C(C)C1=O,-5.2% (inactive),61.7%,84.8%,32.3%,73.4%,145%,–
CC(S)C(=O)NCC(=O)O (stereo unspecified),-4.83% (inactive),95.6%,123%,91.7%,95.5%,104%,–
Clc1ccc(C(Cn2ccnc2)OCc2ccc(Sc3ccccc3)cc2)c(Cl)c1 (stereo unspecified),–,5.64%,6.46%,18.3%,9.13%,183%,–
C[C@H](Cn1cnc2c(N)ncnc21)OCP(=O)(O)O,–,171%,112%,107%,612%,168%,–
COc1cc(C(C)=O)ccc1OCCCN1CCC(c2noc3cc(F)ccc23)CC1,6.32% (inactive),29.6%,54.6%,40.6%,54.6%,69.7%,–
